ABCB6 inh MLPCN = ABCB6 transporter inhibitors, primary screen, K562-ABCB6 cells, flow cytometry, MLPCN library; ATP-binding cassette sub-family B member 6 (Homo sapiens), Q9NP58; K562-ABCB6 porphyrin accumulation, 1 h; active compounds read low; 360,000 tested, 0.19% active; fluorescence ratio to DMSO, % at 10 µM;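 active means fluorescence ratio to DMSO below 75%, the collection mean minus 3 SD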;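 further: signal is porphyrin accumulated inside mitochondria; 100% equals median channel fluorescence of DMSO control wells; lower ratio means ABCB6 inhibition with less porphyrin fluorescence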
Target sequence (Q9NP58 whole entry, looked up): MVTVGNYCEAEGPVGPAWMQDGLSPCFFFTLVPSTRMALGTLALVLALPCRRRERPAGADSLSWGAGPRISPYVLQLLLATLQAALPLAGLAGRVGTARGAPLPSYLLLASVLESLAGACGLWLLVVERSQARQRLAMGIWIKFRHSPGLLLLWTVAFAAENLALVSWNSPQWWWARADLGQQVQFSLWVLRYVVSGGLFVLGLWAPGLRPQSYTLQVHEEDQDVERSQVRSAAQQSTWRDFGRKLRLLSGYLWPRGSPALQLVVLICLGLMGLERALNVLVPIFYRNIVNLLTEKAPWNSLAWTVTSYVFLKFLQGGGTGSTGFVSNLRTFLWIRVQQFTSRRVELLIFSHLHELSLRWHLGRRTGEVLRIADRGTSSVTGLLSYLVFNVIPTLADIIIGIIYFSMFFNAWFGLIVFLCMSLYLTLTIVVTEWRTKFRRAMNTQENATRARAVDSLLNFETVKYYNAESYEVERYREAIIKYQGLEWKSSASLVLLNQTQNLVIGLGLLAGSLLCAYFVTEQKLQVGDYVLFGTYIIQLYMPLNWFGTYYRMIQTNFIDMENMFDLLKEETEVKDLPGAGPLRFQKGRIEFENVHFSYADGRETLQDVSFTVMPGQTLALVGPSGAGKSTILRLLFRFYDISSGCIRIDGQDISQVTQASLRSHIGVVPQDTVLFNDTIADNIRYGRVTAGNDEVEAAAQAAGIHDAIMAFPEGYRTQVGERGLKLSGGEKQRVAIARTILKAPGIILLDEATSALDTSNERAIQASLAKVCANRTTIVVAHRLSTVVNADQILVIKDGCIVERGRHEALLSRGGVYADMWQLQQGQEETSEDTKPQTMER
MEKK2wt PB1 HTS = modulators of MEK5 binding to wildtype MEKK2, primary screen, biochemical, multiplex bead flow cytometry, Alexa488-MEK5. Alexa488-MEK5 binding to MEKK2 WT; actives lie on both sides. binding response (% of control), % at 10 µM. 290,000 tested, 1.1% active. AID 1531, 2009; in the data active means binding response below about 67% or above about 130%
CRFR2-BP antag = antagonists of CRF-BP/CRF-R2 complex, primary screen, cell-based, HEK293, calcium dye fluorescence, uHTS; CRF-induced calcium fluorescence; inhibition, % at 11.8 µM; 350,000 tested, 0.59% active;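 active means inhibition of the ligand-induced calcium signal above about 50% at the single tested concentration, limit read from the data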
MEKK2mut PB1 HTS = MEK5 binding signal on mutant MEKK2 PB1, primary screen, biochemical, multiplex bead flow cytometry, Alexa488-MEK5. AID 1530, 2009. Alexa488-MEK5 binding to MEKK2 mutant. 290,000 tested, 0.35% active. percent response, % at 10 µM; in the data active means percent response above about 24%, passing the limit was not always enough
MEKK3 PB1 HTS = modulators of MEKK3-MEK5 PB1 binding, primary screen, biochemical, wildtype MEKK3, multiplex bead flow cytometry, Alexa488-MEK5; Mitogen-activated protein kinase kinase kinase 3 (Homo sapiens), Q99759; bead-based flow cytometry, Alexa488-MEK5 binding to MEKK3; actives lie on both sides; 0 = blocked by unlabeled MEK5, 100 = vehicle; binding response (% of control), % at 10 µM; 290,000 tested, 1.4% active; AID 1529, 2009;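 active means binding response more than 3 SD above or below the average of its plate-row segment, actives on both sides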;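 further: Alexa488 bead fluorescence after subtracting the streptavidin-only scavenger bead signal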
CRFBP-R2 agonist = agonists of CRF-BP/CRF-R2 complex, primary screen, cell-based, HEK293, calcium dye fluorescence, uHTS; calcium dye fluorescence (FLIPR); percent of saturating CRF peptide response; activation, % at 13.2 µM; 350,000 tested, 0.46% active; AID 588473, 2011; CRF-binding protein / CRF receptor 2 complex (human);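 active means activation of at least 50%, plus an integration ratio under a set limit after plate pattern correction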;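 further: plate controls were neutral control wells without compound for no effect and CRF at EC100 for full effect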
MEKK2wt confirm = modulators of MEK5 binding to wildtype MEKK2, confirmation, biochemical, single concentration, multiplex bead flow cytometry; AID 1892, 2009; binding response (% of control), % at 10 µM; 5,900 tested, 2.4% active; Alexa488-MEK5 binding to MEKK2 WT; actives lie on both sides; shares compounds with MEKK3 PB1 HTS; in the data active means binding response below about 16% or above about 210%; inactive means in between
MEKK2mut-MEK5 = mutant MEKK2 PB1-MEK5 binding signal retest – biochemical, single concentration, multiplex bead flow cytometry, confirmation; AID 1893, 2009; percent response, % at 10 µM; Alexa488-MEK5 binding to MEKK2 mutant; 5,900 tested, 2% active; shares compounds with MEKK3 PB1 HTS; in the data active means percent response mostly above about 71%, no sharp cut-off; inactive means mostly below about 38%;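 further: higher means compound restores mutant binding toward wildtype level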
MEKK3 confirm = MEKK3 wild-type PB1 binding to MEK5, inhibitors, confirmation, biochemical, bead multiplex flow cytometry, single concentration, wildtype; 5,900 tested, 1.8% active; shares compounds with MEKK3 PB1 HTS; Alexa488-MEK5 binding to MEKK3; active compounds read low; AID 1894, 2009; binding response (% of control), % at 10 µM;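 active means binding response below 72% of control, or above a set upper limit, though filed actives all read lower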;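 further: 100% = DMSO only wells and 0% = binding blocked by excess unlabeled MEK5; lower values mean stronger disruption of MEK5 binding to MEKK3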
Active calls of the source: *; . = no result given; [ ] = dose if it differs, or a comment. The list is not random: actives were taken first. Their share in the collection is about 2.9%.

SMILES	ABCB6 inh MLPCN	MEKK2wt PB1 HTS	CRFR2-BP antag	MEKK2mut PB1 HTS	MEKK3 PB1 HTS	CRFBP-R2 agonist	MEKK2wt confirm	MEKK2mut-MEK5	MEKK3 confirm
COc1ccc2c(c1)[nH]c1c(C)nccc12	97.0	.	0.3	.	.	-1.0	.	.	.
COC(=O)C(O)(c1ccc(NC(=S)NC(=O)c2ccc(Cl)cc2Cl)cc1)C(F)(F)F (centres undefined)	99.0	106.0	-108.6	3.0	148.0*	36.6	92.0	-4.0	102.0
CN=C(SCC(=O)c1cccc(Cl)c1)c1c(O)n(C)c(=O)n(C)c1=O	102.0	80.0	3.5	-26.0	75.0	-0.3	.	.	.
NCCc1c[nH]c2ccccc12	105.0	138.0*	-3.8	11.0	92.0	0.0	113.0	9.0	103.0
Cc1cccc(C(O)(C(=O)NNC(=O)CN2CCN(C)CC2)c2cccc(C)c2)c1	98.0	98.0	3.0	1.0	90.0	-1.7	.	.	.
Cc1noc(C)c1COc1ccc(C(=O)NCC2(N(C)C)CCCCC2)cc1	100.0	.	9.0	.	.	0.0	.	.	.
C=C(C)[C@@H]1C2C(=O)O[C@H]1[C@H]1OC(=O)[C@@]34OC3C[C@]2(O)[C@@]14C (some centres undefined)	100.0	.	-18.3	.	.	-0.2	.	.	.
Cc1ccc2c(c1)C(c1ccccc1)=NCC(=O)N2C	99.0	.	7.4	.	.	1.4	.	.	.
Cc1ccc(C(O)(C(=O)NNC(=O)CN2CCN(C)CC2)c2ccc(C)cc2)cc1	99.0	101.0	-17.4	0.0	67.0*[inhibitor]	-1.2	106.0	6.0	107.0
CCOC(=O)C(O)(c1ccc(NC(=S)NC(=O)c2ccc(Cl)cc2Cl)c(C)c1)C(F)(F)F (centres undefined)	97.0	102.0	-201.9	1.0	147.0*	113.9*	92.0	-8.0	94.0
Cc1ccc2c(c1)C1CN(C)CCC1N2C(=O)c1ccco1 (centres undefined)	100.0	83.0	3.9	-15.0	71.0*[inhibitor]	-1.9	107.0	-4.0	100.0
CC(C)(C#CC(=O)O)OOC(c1ccccc1)(c1ccccc1)c1ccccc1	98.0	103.0	29.7	9.0	107.0	1.2	.	.	.
COC(=O)C(O)(c1ccc(NC(=S)NC(=O)c2ccc(Cl)cc2Cl)c(C)c1)C(F)(F)F (centres undefined)	82.0	97.0	-120.4	-1.0	107.0	30.6	.	.	.
Cc1nc2cc(-c3cccc(F)c3)nn2c(C)c1CCC(=O)N1CCC2(CC1)OCCO2	91.0	102.0	-7.3	1.0	103.0	-2.0	.	.	.
Cc1nc2c(-c3ccccc3)c(C)nn2c(C)c1CCC(=O)N1CCC2(CC1)OCCO2	98.0	101.0	-7.5	-29.0	44.0*[inhibitor]	-0.6	106.0	0.0	100.0
Cc1ccccc1-n1c(C)nc2sccc2c1=O	89.0	3.0*[inhibitor]	9.5	-18.0	2.0*[inhibitor]	0.8	106.0	6.0	106.0
O=C(N[C@H]1CP(=O)(Oc2ccccc2)O[C@H](COCc2ccccc2)[C@H]1O)C(Cl)(Cl)Cl (some centres undefined)	99.0	97.0	-3.3	-8.0	94.0	-1.2	.	.	.
